Assay outcomes (PubChem BioAssay)
This is a sample that favours compounds with a hit; in the whole collection about 5.4% have one here.
Calb FLC – C. albicans growth modulation with fluconazole | C. albicans CaCi-2 (fluconazole-resistant clinical isolate) + fluconazole, Alamar Blue growth, 48 h | growth inhibition, % (concentration not given with the values) | 300,000 tested, 0.57% active;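 active = growth inhibition above about 58% in most replicates, limit read from the data, passing the limit was not always enough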;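 note: all wells also contain fluconazole at 8 µg/ml as a sub-toxic cotreatment; 0% = median of DMSO wells and 100% = median of geldanamycin control wells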
CSC inhib – blocks cancer stem cells; cancer stem cell-like cells viability, luminescence; inhibition, % at 7.5 µM; 300,000 tested, 1.1% active; AID 2717; in the data active = inhibition above about 75%; tested in HMLE shEcad cells
Beta apoptosis – beta cell apoptosis inhibition; AID 435005; 300,000 tested, 0.8% active; INS-1E cytokine-induced death, ATP luminescence, 48 h; percent of positive-control rescue, neutral wells zero; protection from apoptosis, % (test concentration not listed);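 active = Every replicate reaches about 75%, or at least half do and their mean reaches it too, limit read from the data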;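 note: 0% = cytokine-treated negative control wells and 100% = positive control rescue; higher means more ATP so stronger rescue from cytokine killing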
SKKanGAS inh – inhibitors of SKKanGAS S. pyogenes growth in kanamycin (SK-promoter or general growth effect). 300,000 tested, 1.3% active. inhibition, % at 7.5 µM. AID 1662. BacTiter-Glo, 6 h;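 active = mean replicate score, as percent of positive control median, at least 50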;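 note: strain carries kanamycin resistance gene driven by streptokinase promoter and grows in 40 µg/ml kanamycin; loss of luminescence reflects streptokinase promoter inhibition or plain growth inhibition; 0% = median of DMSO wells and 100% = positive control at its reference dose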
MPTP inh – permeability transition pore inhibition | isolated mouse mitochondria, Ca2+ swelling absorbance, 30 min | inhibition, % at 10 µM | 360,000 tested, 1.4% active | AID 602449;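 active = inhibition of 50% or more, scaled per plate between neutral and stimulator controls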;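 note: 0% = DMSO wells given calcium and 100% = 1 mM EGTA wells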
Mdm2 MdmX PPI – human Mdm2/MdmX binding inhibition; SaOS-2 split-luciferase Mdm2/MdmX complementation, luminescence; 330,000 tested, 3% active; O15151+Q00987; inhibition, % at 8 µM;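 active = inhibition of at least 50% at 8 µM in the primary screen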
Target sequence (O15151 whole entry, looked up): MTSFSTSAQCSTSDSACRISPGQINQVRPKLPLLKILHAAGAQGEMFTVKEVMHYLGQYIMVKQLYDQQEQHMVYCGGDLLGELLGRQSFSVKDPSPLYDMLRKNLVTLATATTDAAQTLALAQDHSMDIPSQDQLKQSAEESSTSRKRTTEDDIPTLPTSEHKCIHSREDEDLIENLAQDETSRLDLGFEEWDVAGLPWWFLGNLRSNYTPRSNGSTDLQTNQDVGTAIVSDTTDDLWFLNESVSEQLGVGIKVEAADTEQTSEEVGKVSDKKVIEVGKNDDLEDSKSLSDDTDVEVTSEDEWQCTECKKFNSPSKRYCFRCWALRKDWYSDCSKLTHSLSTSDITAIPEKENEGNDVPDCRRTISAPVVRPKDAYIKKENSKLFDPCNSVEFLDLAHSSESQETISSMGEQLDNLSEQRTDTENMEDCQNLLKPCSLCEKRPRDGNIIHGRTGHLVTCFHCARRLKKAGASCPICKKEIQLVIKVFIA
Target sequence (Q00987 whole entry, looked up): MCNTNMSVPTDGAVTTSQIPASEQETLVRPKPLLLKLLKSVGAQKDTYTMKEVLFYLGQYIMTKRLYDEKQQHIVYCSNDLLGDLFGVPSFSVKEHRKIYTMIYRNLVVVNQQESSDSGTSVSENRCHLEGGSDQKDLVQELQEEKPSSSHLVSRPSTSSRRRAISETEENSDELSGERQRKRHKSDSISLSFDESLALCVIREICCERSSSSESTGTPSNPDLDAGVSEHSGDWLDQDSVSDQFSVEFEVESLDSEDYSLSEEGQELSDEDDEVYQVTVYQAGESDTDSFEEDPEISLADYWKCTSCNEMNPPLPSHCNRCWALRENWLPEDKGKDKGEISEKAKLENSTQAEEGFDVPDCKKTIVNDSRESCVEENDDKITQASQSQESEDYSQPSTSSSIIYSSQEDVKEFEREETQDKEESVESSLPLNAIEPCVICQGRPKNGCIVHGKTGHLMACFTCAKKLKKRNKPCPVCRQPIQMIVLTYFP
MPTP counter – Rhodamine 123 counter-screen of mitochondrial pore hits; shares compounds with MPTP inh; isolated mitochondria, membrane potential, Rhodamine 123 fluorescence; inhibition, % at 10 µM; 5,000 tested, 78% active; in the data active = inhibition above about 22%;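 note: 0% = DMSO vehicle and 100% = positive control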
MPTP swell DR – dose response confirmation of mitochondrial permeability transition pore inhibitors; isolated mitochondria swelling, absorbance; AID 651561; shares compounds with MPTP inh; IC50, µM; 780 tested, 58% active; in the data active = IC50 below about 20 µM
MPTP cs DR – counter-screen for mitochondrial permeability transition pore inhibitors, dose response; shares compounds with MPTP inh; isolated mitochondria counterscreen, fluorescence read-out; IC50, µM; 780 tested, 49% active; in the data active = IC50 below about 80 µM
Active calls of the source: *; ? = inconclusive; · = no result shown.

SMILES | Calb FLC | CSC inhib | Beta apoptosis | SKKanGAS inh | MPTP inh | Mdm2 MdmX PPI | MPTP counter | others
Cc1ccccc1C(=O)NCC(=O)Nc1ccc(C)c(S(=O)(=O)N2CCCCCC2)c1 | -13.3 | 11.2 | -4.0 | 5.2 | -0.5 | 19.0 | ·
COC(=O)c1ccc(NC(=S)NCCc2cccc(C)c2)cc1 | -10.8 | · | 2.3 | 2.0 | 87.7* | 26.4 | 90.8*
O=C(O)CCC(=O)N1N=C(c2ccc(Br)cc2)CC1c1cccs1 (configuration not stated) | 27.7 | 6.2 | -3.3 | -11.5 | 81.3* | -32.4 | 3.0 | MPTP swell DR=>100;MPTP cs DR=>80
COc1ccc(CCN(C)C(=O)c2ccc(S(=O)(=O)Nc3ccccc3F)cc2)cc1OC | 6.0 | -3.4 | -0.5 | 0.6 | 0.7 | 19.1 | ·
O=C(Nc1ccc2c(c1)OCO2)Nc1ccc(Cl)cc1Cl | -4.1 | 8.6 | · | -10.0 | 83.4* | -12.4 | 94.3*
O=C(CNS(=O)(=O)c1ccc(Cl)cc1)N/N=C/c1ccco1 | 0.7 | 0.6 | -0.4 | -4.6 | 0.2 | -3.0 | ·
COc1ccc(CNc2ncnc3c2[nH]c2ccccc23)cc1 | 2.8 | 15.3 | 43.0 | 2.7 | 90.8* | 15.3 | 90.9*
CC1(c2ccccc2)O[C@@H]2C[C@H]3[C@@H]4CCC5=CC(=O)C=C[C@]5(C)[C@@]4(F)[C@@H](O)C[C@]3(C)[C@]2(C(=O)CO)O1 (some centres not stated) | -6.7 | 1.9 | -6.1 | -5.1 | 2.0 | 8.2 | ·
COc1ccc(NC(=O)CC(C)C)c(OC)c1 | 6.3 | -2.6 | -10.8 | 2.8 | 2.1 | 35.0 | ·
CN(C)CCOC(C1CCCCC1)C1CCCCC1 | -11.9 | -3.5 | -5.7 | 3.0 | 73.5* | 13.7 | -3.3 | MPTP swell DR=14.7*;MPTP cs DR=>80
O=C(Cc1ccc(Cl)cc1Cl)Nc1ccc(OC(F)F)c(Cl)c1 | -1.5 | 19.6 | -3.2 | 7.1 | 73.8* | 15.2 | 84.4*
COc1ccc(N2CCN(C(=O)c3ccc4ccccc4n3)CC2)cc1 | -6.2 | -10.6 | 8.3 | 0.1 | 1.2 | -8.3 | ·
COc1cc(NC(=O)CSCC(=O)Nc2cccc(C(F)(F)F)c2)c(Cl)cc1Cl | -5.8 | 22.6 | -4.9 | -1.8 | 57.7* | 10.7 | 63.2*
NS(=O)(=O)c1cccc(NS(=O)(=O)c2ccc(/C=C/C(=O)OCC(=O)c3ccccc3)cc2)c1 | -2.4 | 34.5 | -25.6 | 16.2 | 59.8* | 19.8 | 26.8*
FC(F)(F)c1cccc(CNC(=S)Nc2ccccc2)c1 | -11.2 | 20.1 | 1.6 | 16.0 | 82.1* | -2.8 | 94.8*
Cc1cc(S(=O)(=O)NC(=O)[C@H]2O[C@@H](n3cnc4c(N)ncnc43)[C@H](O)[C@@H]2O)ccc1Br | · | · | · | · | 0.2 | · | ·
Cc1cc(C(=O)COc2ccccc2C(N)=O)c(C)n1CC1CCCO1 (configuration not stated) | 19.0 | · | · | -1.3 | 92.9* | -9.5 | 79.9*
COc1cccc(NC(=O)CSc2nc3ncc(Br)cc3[nH]2)c1 | 3.9 | 69.1 | -4.6 | -2.8 | 5.6 | 44.5 | ·
O=C(Nc1ccc(Cl)cc1)OCc1ccccn1 | -18.0 | 10.5 | -6.5 | -6.7 | 90.8* | -117.3 | 85.0*
COc1cc2c(cc1OC)CN(C(=O)C1CCCN1S(=O)(=O)c1ccc(C)cc1)CC2 (configuration not stated) | -14.8 | -25.1 | 0.5 | -4.0 | -0.9 | 0.1 | ·
CCOc1ccccc1OCC(=O)Nc1nnc(COC)s1 | -20.1 | 5.5 | -3.3 | 7.4 | -0.1 | 8.8 | ·
Cc1onc(-c2ccccc2)c1C(=O)Nc1ccc(S(=O)(=O)N2CCOCC2)cc1 | 1.6 | 2.3 | -4.8 | -1.6 | 0.0 | 14.6 | ·
O=C(NNc1c2ccccc2nc2ccccc12)c1ccccc1O | -14.4 | ? | 12.2 | 43.4 | 87.2* | 37.1 | 42.5*
CCc1cc2c(=O)nc3n(c2s1)Cc1ccccc1/C3=C(/O)c1cccc([N+](=O)[O-])c1 | -4.0 | 3.5 | -1.7 | 13.6 | -2.3 | 18.4 | ·
O=C(/C=C/c1ccccc1)Nc1cccc(S(=O)(=O)Nc2ccccc2F)c1 | -5.5 | 23.3 | 0.7 | 0.5 | 50.9* | 22.5 | 55.7*
CCOC(=O)C(=O)Nc1nc(-c2ccc3c(c2)CCN3C(=O)C2CC2)c(C)s1 | -19.8 | -2.3 | 3.6 | -0.4 | 2.1 | -3.6 | ·
CCCCN(C(=O)CCCc1nc2ccccc2s1)c1c(N)n(CCCC)c(=O)[nH]c1=O | -5.2 | 3.2 | -4.8 | -1.6 | 2.5 | 23.6 | ·
